High-throughput results from PubChem.
PI5P4Ka inh = qHTS for Inhibitors of phosphatidylinositol 5-phosphate 4-kinase (PI5P4K); PI5P4Kalpha enzyme, ADP-Glo luminescence, 60 min; stronger effect = lower value; max response, %; actives 1.2% (n = 330,000); AID 652105, 2013; active = max response of -50% or lower; inconclusive = between -30% and -50%; inactive = -30% or higher; also: value at the top dose of about 77 µM
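ADP-Glo luminescence end-point after a 60 min room-temperature kinase reaction. PI5P4Kalpha and substrate in HEPES pH 7.4 buffer with EGTA, 0.1% CHAPS and 5% DMSO; ATP at 5 microM final.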
PI4K2A inh = qHTS for small molecular inhibitors of PI4K2A. activity change, negative = inhibition, % at 76.9 µM. purified PI4K2A, ADP-Glo luminescence, 1 h; stronger effect = lower value. Phosphatidylinositol 4-kinase type 2-alpha (Homo sapiens), Q9BTU6. actives 0.13% (n = 420,000); in the data active = activity change below about -50%; inconclusive = mostly about -30% to -49%;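 also: -100% = wells without enzyme as full effect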
Target sequence (Q9BTU6 whole entry, looked up): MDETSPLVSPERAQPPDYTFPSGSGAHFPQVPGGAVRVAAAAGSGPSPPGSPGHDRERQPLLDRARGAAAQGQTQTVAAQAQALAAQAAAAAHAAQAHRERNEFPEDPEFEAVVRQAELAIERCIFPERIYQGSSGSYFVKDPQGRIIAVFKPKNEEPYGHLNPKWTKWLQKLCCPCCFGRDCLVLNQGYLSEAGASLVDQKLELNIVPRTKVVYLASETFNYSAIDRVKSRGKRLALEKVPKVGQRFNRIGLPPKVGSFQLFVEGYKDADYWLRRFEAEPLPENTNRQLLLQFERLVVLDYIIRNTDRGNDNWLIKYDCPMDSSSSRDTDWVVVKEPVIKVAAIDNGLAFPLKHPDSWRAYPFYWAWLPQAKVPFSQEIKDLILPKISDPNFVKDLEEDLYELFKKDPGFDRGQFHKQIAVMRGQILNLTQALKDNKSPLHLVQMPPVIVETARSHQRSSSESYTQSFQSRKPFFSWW
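Compounds are screened against recombinant PI4K2A using PI as substrate and ATP, the latter dispensed at 300 microM. Reactions run one hour at ambient temperature before ADP-Glo detection; full inhibition defined by wells lacking enzyme.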
PGK inhibitor = qHTS Assay to Find Inhibitors of Phosphoglycerate Kinase; Phosphoglycerate kinase, glycosomal (Trypanosoma brucei brucei), P07378; PGK/GAPDH coupled, Kinase-Glo luminescence, 60 min; Potency, µM (series often up to 57.5 µM), for the others: top-dose activity change, negative = inhibition, usual class: inhibitors; actives 0.043% (n = 380,000); also: potency is read from the fitted curve at half-maximal effect; nearly all actives have a fitted effect of over 60% in size
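Recombinant glycosomal PGK reaction used 1,3-bisphosphoglycerate generated in-well by GAPDH (100nM final) in 100mM TEA pH 7.6, 5mM MgCl2, 0.01% Tween-20. After 60 minutes at room temperature, ATP was read by Kinase-Glo Plus luminescence end-point.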
Pin1 inh = qHTS Assay to Find Inhibitors of Pin1 | Peptidyl-prolyl cis-trans isomerase NIMA-interacting 1 (Homo sapiens), Q13526 | Pin1 FP peptide displacement, HiFluor488, 10 min | Potency, µM (series often up to 115 µM), for inactives: top-dose activity, negative = inhibition, most hits filed as inhibitors | actives 0.009% (n = 390,000) | AID 504891, 2011; active = well fitted inhibition curve with a large enough effect in the polarisation, with a control signal flat, not every such curve was filed as active; inconclusive = small, poorly fitted or top-dose-only effect, or effect the other way, or a change in a side signal; inactive = no such curve, though single readings can be large or run the other way; the % refers to the polarisation; also: potency is read from the fitted curve at half-maximal effect
Target sequence (Q13526 whole entry, looked up): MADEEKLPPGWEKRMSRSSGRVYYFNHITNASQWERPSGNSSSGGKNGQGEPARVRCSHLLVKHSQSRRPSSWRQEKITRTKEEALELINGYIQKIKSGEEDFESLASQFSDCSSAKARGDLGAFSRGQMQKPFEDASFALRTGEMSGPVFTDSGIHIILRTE
GoLoco inh red = qHTS Assay for Inhibitors of RGS12 GoLoco Motif Activity (Red Fluorophore); Guanine nucleotide-binding protein G(i) subunit alpha-1 (Homo sapiens), P63096; Gai1:RGS12 GoLoco peptide FP, rhodamine, 10 min; Potency, µM (titrated, usually from 61.6 µM), for inactives: at the top dose activity, negative = inhibition, most hits filed as inhibitors; actives 0.44% (n = 230,000); active = well fitted inhibition curve with a large enough effect, not every such curve was filed as active; inactive = no such curve, though single readings can be large or run the other way; also: potency is read from the fitted curve at half-maximal effect; nearly all actives have a fitted effect of over 30% in size
GCN5L2 inh = qHTS Assay for Inhibitors of GCN5L2 | GCN5L2 HAT assay, ThioGlo1 CoA-SH fluorescence | Potency, µM (titrated, usually from 58.9 µM), without a hit: top-dose activity change, negative = inhibition, most hits filed as inhibitors | actives 0.21% (n = 390,000) | AID 504327, 2011; also: potency is read from the fitted curve at half-maximal effect
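Compounds, pin-transferred from DMSO stocks, meet 20nM GCN5L2 for 15 min before the reaction begins with H3(1-25) peptide (75uM) and acetyl-CoA (70uM). Thiol-reactive ThioGlo1 reports CoA release over 20 min at room temperature.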
Active calls of the source: *; i = inactive; ? = inconclusive; · = no result shown; ! = a repeat was not active; [ ] = remark or other dose. This is a sample that favours compounds with a hit; in the whole collection about 1.2% have one here. Unless noted, calls follow the shape of the dose curve; as a rule, active = well fitted curve in the direction sought with a large enough effect; inconclusive = small, poorly fitted or top-dose-only effect, or another doubt; inactive = no such curve, though single readings can be large; an effect the other way counts as inactive or inconclusive. Unless noted, % is scaled to controls: 0 for no effect and ±100 for the full control effect.

SMILES | PI5P4Ka inh | PI4K2A inh | PGK inhibitor | Pin1 inh | GoLoco inh red | GCN5L2 inh
Cc1ccc(S(=O)(=O)NCC(=O)OCC(=O)c2ccc(Br)s2)cc1 | -51.5* | -6.3 | 10.6% | 3.2% | 16.4% | -8.6%
O=C(O)C(c1ccccc1)N1C(=O)/C(=C\c2ccc(-c3ccc(Br)cc3)o2)SC1=S (stereo unspecified) | ? | -0.4 | 1.1% | ? | · | ?
CC(=O)NC1=NC(=O)/C(=C/c2cn(C(C)=O)nc2-c2ccccc2)S1 | -86.5* | -4.6 | · | 68.5% | 91.6% | -22.9%
O=C1NC(=O)/C(=C/c2cccc(O)c2)N1 | -64.2* | -7.3 | i | 12.7% | 59.8% | 3.0%
CCOc1ccc(NC(=O)Cn2nnc(C(=O)NCc3ccccc3OC)c2N)cc1 | 2.4 | 2.3 | -18.9% | -1.2% | 2.8% | ?
CC1=CC(=O)c2ccccc2C1=O | 0.0 | -5.4 | 1.6% | -2.5% | 4.9% | 3.2%
N#Cc1cnc2sc3ccccc3n2c1=N | -60.6* | -24.3 | -8.1% | -6.8% | -3.0% | -9.2%[0.501 µM]
CN(C)c1ccc(C=c2c3ccccc3n3c2cc(-c2ccc(Cl)cc2)[n+]3C)cc1 | -57.1* | -21.8 | -13.1% | ? | · | ·
CCCCC1OC23CCCCC2C(C#N)(C(=N)O3)C1(C#N)C#N (stereo unspecified) | -2.1 | 8.7 | -0.3% | ? | -42.0% | -8.3%
CC(=O)Nc1cccc(-c2cc(NC=O)c3ncc(-c4cccc(C(C)=O)c4)n3c2)c1 | -55.3* | -5.6 | · | · | · | ·
Nc1c(N2CCOCC2)cc(Cl)c2nonc12 | · | -61.7* | i | -2.0% | -4.5% | -4.3%
Cc1ccc(CCNC(=O)c2cc(-c3ccc(Cl)cc3)n[nH]2)cc1 | · | -3.5 | -8.4% | -5.9% | · | -8.6%
CCCCNS(=O)(=O)c1ccc2nc(SCC(=O)Nc3ccccc3)[nH]c2c1 | 8.4 | -4.8 | -2.8% | 3.3% | 3.0% | 0.1%
COc1ccc(-c2cc3nc(CCl)[nH]c(=O)c3s2)cc1 | ? | -50.3* | -17.4% | 14.2% | · | -7.4%
COc1ccc(/C=C2\CCc3ccccc3C2=O)cc1Cn1cccn1 | 9.6 | -5.1 | -8.2% | ? | -6.7% | 17.8µM*
COc1ccc2ccccc2c1/C=N/NC(=O)c1sc(N)c(C#N)c1C | -76.2* | -1.1 | -1.9% | ? | 9.4% | 0.9%
Cc1nnc(NC2CCCCC2)[nH]c1=O | 2.4 | -5.0 | 2.2% | 2.0% | -1.1% | -3.2%
COc1cccc(-c2cnc3c(NC=O)cc(-c4cccc(NC(C)=O)c4)cn23)c1 | -77.0* | -3.3 | · | · | · | ·
COc1cc(/C=N/NC(=O)C(Cc2c[nH]c3ccccc23)NC(=O)OCc2ccccc2)cc([N+](=O)[O-])c1O (stereo unspecified) | -79.1* | -7.9 | -13.4% | · | -6.2% | -5.4%
O=C(Nc1ccc(Br)cc1)c1cccc(N2C(=O)C3C4C=CC(C4)C3C2=O)c1 (stereo unspecified) | -5.8 | 3.3 | 6.2% | -8.2% | · | ?
CN(C)CCCNC(CC(=O)Nc1cccc([N+](=O)[O-])c1)C(=O)O (stereo unspecified) | 5.3 | -4.4 | -1.3% | -7.0% | 2.8% | -1.0%
O=C(/C=C/c1ccco1)NC(=S)Nc1ccccc1O | -17.2 | -5.0 | -5.2% | 19.4% | 17.2% | -9.5%
COc1ccc(NC(=O)c2cccc(N3CCCS3(=O)=O)c2)cc1 | · | -18.6 | -4.4% | -4.9% | · | -14.4%
COc1cc(/C=N/NC(N)=O)cc([N+](=O)[O-])c1O | -55.7* | -2.7 | -6.0% | ? | 3.5% | 0.0%
O=C(O)/C=C\C(=O)Nc1ccc(Oc2ccccc2)cc1 | · | 3.7 | 2.8% | 4.0% | 0.7% | -8.1%
SMILES | PI5P4Ka inh | PI4K2A inh | PGK inhibitor | Pin1 inh | GoLoco inh red | GCN5L2 inh
c1ccc2c(c1)OCCc1c-2[nH]c2ccccc12 | -5.6 | 2.6 | -9.5% | -7.7% | · | 2.6%
C=CCc1cc(/C=C/c2nc(O)c([N+](=O)[O-])c(=O)[nH]2)cc(OC)c1O | -64.5* | -25.0 | -23.8% | ? | -54.3% | -4.0%
CCn1c(CSc2nnc(-c3ccncc3)n2C)nc2cc(C(=O)O)ccc21 | -4.4 | -2.4 | 3.8% | ? | 14.1µM* | -11.4%
COc1cc2ncnc(Nc3cccc(Cl)c3)c2cc1OC | · | -0.9 | · | · | 2µM*! | ?
CCOC(=O)CSc1nc2sc(C)c(C)c2c(=O)[nH]1 | -4.1 | -2.6 | -5.9% | 5.3% | -26.3% | -1.2%
NC(=O)C1CCN(c2nccc(-c3ccc4c(c3)OCCCO4)n2)CC1 | · | · | · | -0.4% | · | ·
O=C(O)c1ccc2nc(-c3cc4cc(F)ccc4oc3=O)[nH]c2c1 | · | -4.9 | -6.0% | -1.1% | · | ?
O=C(Nc1ccc(S(=O)(=O)Nc2nccs2)cc1)C1CC(=O)N(c2ccccc2)C1 (stereo unspecified) | 1.6 | 3.2 | i | -8.0% | 8.5% | -4.1%
N=C1C2=C3Sc4ccccc4N3CCCC2=NN1c1cccc(S(=O)(=O)O)c1 | -53.4* | -4.6 | -3.9% | 2.4% | 4.1% | 0.7%
O=C(Cn1ccc2cc(S(=O)(=O)N3CCCCCC3)ccc21)NCCc1ccc(Cl)cc1 | · | 5.0 | i | 16.1% | · | -18.0%
CC1=C(C(=O)Nc2ccccc2)C2(CCCCC2)C(C#N)=C(S)N1 | -57.6* | 10.2 | -4.0% | 20.0% | 5.4% | -3.5%[0.501 µM]
O=[N+]([O-])c1ccc(/C=C/C2=NN(c3ccccc3)C(c3ccco3)C2)o1 (stereo unspecified) | -62.3* | -3.1 | -23.4% | 62.4% | 198.2% | -8.5%
Cc1ccnc(NS(=O)(=O)c2ccc(NC(=O)Cc3cccs3)cc2)n1 | -83.0* | -20.3 | ? | 2.4% | 37.6% | -27.3%
CC1CCC(Nc2nc3c(-c4cccc(C(F)(F)F)c4)nnn3c3ccccc23)CC1 (stereo unspecified) | · | 13.4 | -5.7% | -1.6% | · | -7.2%
Cc1cccc(NC(=O)CSc2nnc(-c3ccco3)c(-c3ccco3)n2)c1 | -61.3* | -0.3 | -5.7% | ? | -4.2% | -3.3%
Cc1cc(/C=C(/C#N)c2nc3ccccc3[nH]2)c(C)n1-c1cc(C(=O)O)cc(C(=O)O)c1 | -78.9* | -15.4 | ? | ? | 12.1% | -20.6%
Cc1cc(=O)n(Cc2ccccc2)c2c1c(C)nn2-c1ccccc1 | · | 1.4 | 0.9% | 0.6% | · | -5.0%
NNC(=O)c1ccc([N+](=O)[O-])c(CS(=O)(=O)c2ccc(Cl)cc2)c1 | 0.0 | -7.7 | -3.3% | -1.8% | 5.8% | -10.2%
COc1ccc(C(=O)OCCN2CCCCC2)cc1 | 0.6 | -2.1 | -3.2% | 5.4% | 2.8% | -2.4%
CN1C(=O)c2ccccc2Sc2ccc(NC(=O)Cc3c(F)cccc3Cl)cc21 | · | -8.2 | -10.3% | 15.1% | · | -4.5%
